About 14,000 (4.5%) of roughly 310,000 compounds showed an effect of 50% or more. Effects have a minus sign here. This excerpt belongs to a sample that is enriched for strong results.
What follows are compounds tested against human ether-à-go-go-related gene (hERG) potassium channel (human, UniProt Q12809) (assay: primary screen, population patch clamp on CHO cells stably expressing hERG; higher = less effect of the substance).
Sequence of human ether-à-go-go-related gene (hERG) potassium channel (Q12809 whole entry, looked up): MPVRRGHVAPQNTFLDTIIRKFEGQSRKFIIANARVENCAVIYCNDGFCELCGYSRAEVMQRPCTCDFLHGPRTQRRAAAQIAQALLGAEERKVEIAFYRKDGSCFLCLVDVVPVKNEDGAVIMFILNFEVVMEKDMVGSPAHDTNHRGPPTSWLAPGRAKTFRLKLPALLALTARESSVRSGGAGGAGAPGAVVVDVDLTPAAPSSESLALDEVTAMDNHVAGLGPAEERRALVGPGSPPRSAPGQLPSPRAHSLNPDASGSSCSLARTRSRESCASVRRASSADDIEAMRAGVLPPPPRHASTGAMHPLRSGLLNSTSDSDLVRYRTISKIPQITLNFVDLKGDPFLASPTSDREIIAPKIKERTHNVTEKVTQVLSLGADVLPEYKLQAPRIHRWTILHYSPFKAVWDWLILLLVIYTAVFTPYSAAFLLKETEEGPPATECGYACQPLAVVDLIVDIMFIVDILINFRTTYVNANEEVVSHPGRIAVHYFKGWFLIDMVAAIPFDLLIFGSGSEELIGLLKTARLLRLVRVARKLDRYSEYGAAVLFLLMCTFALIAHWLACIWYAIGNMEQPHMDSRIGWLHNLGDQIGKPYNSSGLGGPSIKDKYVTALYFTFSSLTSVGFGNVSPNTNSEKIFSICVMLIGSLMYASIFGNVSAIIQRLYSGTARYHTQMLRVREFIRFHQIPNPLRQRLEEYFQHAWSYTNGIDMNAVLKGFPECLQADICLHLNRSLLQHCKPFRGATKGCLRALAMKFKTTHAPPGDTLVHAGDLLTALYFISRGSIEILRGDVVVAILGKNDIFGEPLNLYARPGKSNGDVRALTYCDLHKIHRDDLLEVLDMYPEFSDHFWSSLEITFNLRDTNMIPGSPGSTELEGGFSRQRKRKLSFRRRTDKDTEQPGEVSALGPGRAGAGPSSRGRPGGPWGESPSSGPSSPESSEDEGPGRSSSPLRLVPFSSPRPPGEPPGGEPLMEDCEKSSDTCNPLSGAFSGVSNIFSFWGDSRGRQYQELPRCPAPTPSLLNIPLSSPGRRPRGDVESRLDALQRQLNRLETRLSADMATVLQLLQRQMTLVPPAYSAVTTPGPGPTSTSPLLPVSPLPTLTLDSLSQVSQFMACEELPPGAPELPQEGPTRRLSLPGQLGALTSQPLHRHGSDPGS
For `CCn1ccnc1CN1CCCC(C(=O)c2cc(F)ccc2OC)C1` (centres unmarked), the “hERG current change (%, negative = inhibition) at 10uM” value was -33%.
`Cc1nn(Cc2ccccc2Cl)c2sc(C(=O)OC3CCCC3=O)cc12` (centres unmarked) was tested, and the “hERG current change (%, negative = inhibition) at 10uM” value was -4.19%.
`CCCCNC(=O)CCc1nc2cccnc2n1Cc1ccccc1` was tested, and the “hERG current change (%, negative = inhibition) at 10uM” value was -51.7%.
In the case of `Cc1c(C)c2c(OCC(=O)NCC(=O)NCC(=O)O)cc3c(c2oc1=O)CCC(C)(C)O3`, the “hERG current change (%, negative = inhibition) at 10uM” value was 15.2%.
`COc1ccccc1/C=C/CN1CCC(Oc2cc(C(=O)NC3CC3)ccc2OC)CC1` was tested, and the “hERG current change (%, negative = inhibition) at 10uM” value was -76.5%.
In the case of `CCCn1c(N)c(N(CCOC)C(=O)c2ccc([N+](=O)[O-])c(C)c2)c(=O)[nH]c1=O`, the “hERG current change (%, negative = inhibition) at 10uM” value was 35.8%.
`COc1cccc(/C=C/C(=O)NNC(=O)c2ccncc2)c1` was tested, and the “hERG current change (%, negative = inhibition) at 10uM” value was -20.5%.
In the case of `O=C(c1ccc2c(c1)N(Cc1ccccc1)CCS2)N1CCOCC1`, the “hERG current change (%, negative = inhibition) at 10uM” value was -29.7%.
With `OCCC1CN(Cc2cccn2-c2cccnc2)CCN1Cc1ccc(F)cc1` (centres unmarked) the “hERG current change (%, negative = inhibition) at 10uM” value was -56.9%.
`O=C(O)C(=O)O.c1ccc(COc2ccc(OCCN3CCCC3)cc2)cc1` was tested, and the “hERG current change (%, negative = inhibition) at 10uM” value was -60.3%.
For `CC(C)CN1CCN(Cc2cnc(-c3ccc(Cl)cc3)nc2)CC1CCO` (centres unmarked), the “hERG current change (%, negative = inhibition) at 10uM” value was -67.2%.
`CC(=O)N1CCC(N2CCCC(C(=O)c3cccc(Cl)c3)C2)CC1` (centres unmarked) was tested, and the “hERG current change (%, negative = inhibition) at 10uM” value was 5.55%.
With `Oc1ccccc1-[n+]1c(-c2ccccc2)cc(-c2ccccc2)c(O)c1-c1ccccc1.[O-][Cl+3]([O-])([O-])[O-]` the “hERG current change (%, negative = inhibition) at 10uM” value was 15.1%.
With `CC(Oc1ccc(F)cc1)C(=O)Nc1cc(S(=O)(=O)N2CCOCC2)ccc1N1CCCC1` (centres unmarked) the “hERG current change (%, negative = inhibition) at 10uM” value was 13.7%.
`O=C(c1ccc(-n2cncn2)c([N+](=O)[O-])c1)N1CCN(S(=O)(=O)c2ccccc2F)CC1` was tested, and the “hERG current change (%, negative = inhibition) at 10uM” value was -45.1%.
For `COC(=O)C1=C(C)OC(N)=C(C#N)C1c1cc2cccc(C)c2nc1Cl` (centres unmarked), the “hERG current change (%, negative = inhibition) at 10uM” value was -5.39%.
With `CCN1CCN(C(=S)Nc2ccc3nc(N4CCN(CC)CC4)cc(C)c3c2)CC1` the “hERG current change (%, negative = inhibition) at 10uM” value was -13.9%.
With `COc1ccc(-c2noc(=O)n2Cc2ccc(C#N)cc2)cc1` the “hERG current change (%, negative = inhibition) at 10uM” value was -70.1%.
In the case of `Cc1cc(C)nc(SCc2ccc(C(=O)N/N=C/c3ccncc3)cc2)n1`, the “hERG current change (%, negative = inhibition) at 10uM” value was -50.5%.
In the case of `O=C(CSc1nnc(-c2ccncc2)n1Cc1ccco1)Nc1ccccc1Cl`, the “hERG current change (%, negative = inhibition) at 10uM” value was -36.3%.
For `CC(C)[C@H](NS(=O)(=O)c1ccccc1)C(=O)OCC(=O)Nc1ccccc1Sc1ccccc1`, the “hERG current change (%, negative = inhibition) at 10uM” value was 1.98%.
With `COc1ccccc1N=Nc1c(C)noc1C` the “hERG current change (%, negative = inhibition) at 10uM” value was 10.6%.
`Cc1cc(NC(=O)COC(=O)C2CCN(C(=O)c3ccc(Cl)cc3)CC2)no1` was tested, and the “hERG current change (%, negative = inhibition) at 10uM” value was -19.2%.
In the case of `COc1ccc(CCNC(=O)c2nc3ncccn3n2)cc1OC`, the “hERG current change (%, negative = inhibition) at 10uM” value was 18.6%.
For `Cc1cccc(C(=O)NCCCN(C)CCCNC(=O)c2cccc(C)c2)c1`, the “hERG current change (%, negative = inhibition) at 10uM” value was -52.2%.
With `O=C(OCCN1CCCCC1)c1ccc(O)cc1` the “hERG current change (%, negative = inhibition) at 10uM” value was -35.4%.
For `CC(=O)Nc1ccccc1C(=O)OCc1ccccc1F`, the “hERG current change (%, negative = inhibition) at 10uM” value was 3.58%.
In the case of `COCCSc1ccccc1C(=O)Nc1ccncc1`, the “hERG current change (%, negative = inhibition) at 10uM” value was 16.4%.
`CC1(c2ccccc2)NC(=O)N(CC(=O)N2CCOCC2)C1=O` (centres unmarked) was tested, and the “hERG current change (%, negative = inhibition) at 10uM” value was 3.77%.

— PMC4336329 (PLoS ONE, 2015)
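Further: peak tail current of the secondary pulse compared with the same well before compound.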
